The whole screen tested about 62,000 compounds, of which about 100 (0.16%) were called active. The full list was thinned out, with actives kept by preference. Values without a mark were called inactive.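 How the source made its calls: active means inhibition above 20% in each of the two 10-compound mixture wells holding the compound; inactive means the rest.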

Results on 54 molecules are retold here after PubChem BioAssay AID538 (PCMD, 2006).

Complement C1s subcomponent (Homo sapiens), sequence (P09871 16-437 limits assumed): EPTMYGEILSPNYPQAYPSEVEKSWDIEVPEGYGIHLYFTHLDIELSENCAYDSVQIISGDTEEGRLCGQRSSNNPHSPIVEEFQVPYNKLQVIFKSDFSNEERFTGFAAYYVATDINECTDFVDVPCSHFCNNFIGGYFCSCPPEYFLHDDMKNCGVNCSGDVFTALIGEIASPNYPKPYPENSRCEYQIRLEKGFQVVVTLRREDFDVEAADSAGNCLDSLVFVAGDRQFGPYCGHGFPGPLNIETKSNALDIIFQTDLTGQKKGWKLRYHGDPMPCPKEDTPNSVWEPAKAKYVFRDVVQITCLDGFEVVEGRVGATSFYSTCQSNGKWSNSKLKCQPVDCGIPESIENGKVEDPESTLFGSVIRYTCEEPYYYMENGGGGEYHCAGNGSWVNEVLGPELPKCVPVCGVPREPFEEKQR
Complement C1s subcomponent (Homo sapiens), sequence (P09871 438-688 limits assumed): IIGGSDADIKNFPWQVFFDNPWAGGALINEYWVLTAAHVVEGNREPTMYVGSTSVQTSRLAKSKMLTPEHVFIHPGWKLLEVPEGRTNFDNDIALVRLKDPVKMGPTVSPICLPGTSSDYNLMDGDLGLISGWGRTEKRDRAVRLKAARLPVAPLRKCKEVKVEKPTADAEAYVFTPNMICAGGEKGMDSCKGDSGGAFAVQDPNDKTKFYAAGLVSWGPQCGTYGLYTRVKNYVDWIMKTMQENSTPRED

This assay has as its target Complement C1s subcomponent (Homo sapiens) (UniProt P09871). Put plainly: human C1s inhibition by compound pools – biochemical, 10-compound mixtures, primary screen (AID 538).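 Further: 0% = enzyme wells lacking compound mixture and 100% = no-enzyme blank wells.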 To be noted: purified C1s, fluorogenic AMC substrate, pooled mixtures; screened at 5 µM (by protocol).
As to `CC(=O)Nc1ccc(NC(=O)CN2CCCC(C)C2)c(Cl)c1` (centres undefined), the mean inhibition % of two 10-compound mixtures (stronger effect = higher value) was 8.18%.
Next, `COCc1nc2ccccc2n1Cc1ccccc1Br`: -10.1%; `O=S(=O)(CCc1nc2ccccc2o1)c1ccc(Cl)cc1`: 1.62%.
With `CCCS(=O)(=O)N1CCC(C(=O)NCCCN(C)Cc2ccccc2)CC1`, the mean inhibition % of two 10-compound mixtures (stronger effect = higher value) is 2.46%.
Regarding `Cc1ccccc1CSc1nnc(Cn2c(=O)sc3ccccc32)n1C`, the mean inhibition % of two 10-compound mixtures (stronger effect = higher value) was 4.08%.
As for `CCOC(=O)C1Cn2c(nc3c(c2=O)C(C)(CC)Cc2ccccc2-3)S1` (centres undefined), the mean inhibition % of two 10-compound mixtures (stronger effect = higher value) was -5.78%.
Next, `CCOC(=O)C1C(=O)OC2(CCCC2)C1C(=O)OCC` (centres undefined): 0.585%; `Cc1ccc(C(=O)N2CCCCCC2)cc1Br`: 48.4%.
Next, `CS(=O)(=O)N(C(=O)NC(=O)NC1CCS(=O)(=O)C1)C1CCCCC1` (centres undefined): -74.3%; `CC1(C)CC(=O)C=C(NCc2ccncc2)C1`: -4.76%.
Regarding `Cc1cc(C)cc(NC(=O)N2CCC(NC(=O)c3ccc(F)cc3)CC2)c1`, the mean inhibition % of two 10-compound mixtures (stronger effect = higher value) is 3.5%.
`Cc1ccc(OCC(=O)Nc2ccc(-c3nc4ncccc4o3)cc2)cc1`: the mean inhibition % of two 10-compound mixtures (stronger effect = higher value) was -66.2%.
Next, `CN(C)CCCNc1c2c(c(C#N)c3nc4ccccc4n13)CCC2`: 11.8%; `CCCCN(C)C(=O)c1ccc2c(c1)N(CC)C(=O)c1ccccc1S2(=O)=O`: 5.62%; `COc1ccc(-n2c(SCC(=O)NCc3cccs3)nnc2-c2ccoc2C)cc1`: 1.91%.
For the molecule `O=C(CCc1ccccc1)Nc1ccc(NC(=O)C2CC2)nc1`, the mean inhibition % of two 10-compound mixtures (stronger effect = higher value) was 3.19%.
As to `O=C(c1ccc2c(c1)OCO2)N1CCNc2ccccc2C1`, the mean inhibition % of two 10-compound mixtures (stronger effect = higher value) is 12.4%.
In the case of `COC(=O)c1ccc(NC(=O)CSc2nnc(-c3ccncc3)n2C)cc1`, the mean inhibition % of two 10-compound mixtures (stronger effect = higher value) is 4.27%.
With `COc1ccc(S(=O)(=O)Nc2ccc(S(=O)(=O)N3CCCCC3)cc2)cc1OC`, the mean inhibition % of two 10-compound mixtures (stronger effect = higher value) is -2.79%.
In the case of `CCOc1ccc(Cn2nnc(C(=O)NCc3ccccc3)c2N)cc1`, the mean inhibition % of two 10-compound mixtures (stronger effect = higher value) was -16.1%.
For `O=c1[nH]nc(CSCc2ccccc2Cl)[nH]1`, the mean inhibition % of two 10-compound mixtures (stronger effect = higher value) is -7.92%.
On to `COC(=O)C(C)Sc1ccc2nnc(-c3cccc(F)c3)n2n1` (centres undefined), for which the mean inhibition % of two 10-compound mixtures (stronger effect = higher value) is -5.87%.
For the molecule `c1cc(-c2nn[nH]n2)ccc1CN1CCCCC1`, the mean inhibition % of two 10-compound mixtures (stronger effect = higher value) is 14.2%.
With `N#Cc1cccc(CSc2nnc(CCCO)n2-c2ccccc2)c1`, the mean inhibition % of two 10-compound mixtures (stronger effect = higher value) was -5.26%.
In the case of `CC(C)OC(=O)c1cc(NC(=O)C2C3CCC(O3)C2C(=O)O)cc(C(=O)OC(C)C)c1` (centres undefined), the mean inhibition % of two 10-compound mixtures (stronger effect = higher value) is -14.5%.
Under `CCCCCOC(=O)NCCOC(=O)Nc1ccc(C(=O)OCC)cc1` stands 1.11%; under `CN1CCN(C(=O)c2ccc(NS(=O)(=O)c3ccccc3)cc2)CC1`, 9.96%.
For `COC(=O)COc1ccc2oc(=O)cc(C)c2c1`, the mean inhibition % of two 10-compound mixtures (stronger effect = higher value) was 10.3%.
As to `CCOC(=O)CN(C(=O)CN1CCOCC1)c1ccc(Br)cc1`, the mean inhibition % of two 10-compound mixtures (stronger effect = higher value) was 1.94%.
With `O=C1CC(c2cccc(Br)c2)C2=C(CCCC2=O)N1` (centres undefined), the mean inhibition % of two 10-compound mixtures (stronger effect = higher value) was 17.2%.
On to `COC(=O)c1ccccc1NC(=O)CSc1ccccn1`, for which the mean inhibition % of two 10-compound mixtures (stronger effect = higher value) is -21.1%.
For `Cn1c(=O)c2[nH]c(NCC3CCCO3)nc2n(-c2ccccc2)c1=O` (centres undefined), the mean inhibition % of two 10-compound mixtures (stronger effect = higher value) is 64.6% (active).
For `Nc1nc(SCCOc2ccccc2)n[nH]1`, the mean inhibition % of two 10-compound mixtures (stronger effect = higher value) was 2.17%.
In the case of `O=C(OC1CCOC1=O)c1ccc(-c2nc3ccccc3s2)s1` (centres undefined), the mean inhibition % of two 10-compound mixtures (stronger effect = higher value) was 3.37%.
Regarding `COc1cccc(OCC(=O)Nc2ccccc2C(N)=O)c1`, the mean inhibition % of two 10-compound mixtures (stronger effect = higher value) is 16.6%.
For `Cc1occc1C(=O)N1CCCc2ccccc21`, the mean inhibition % of two 10-compound mixtures (stronger effect = higher value) was -1.12%.
In the case of `CCn1c(-c2cc(OC)ccc2OC)csc1=Nc1c(C)n(C)n(-c2ccccc2)c1=O`, the mean inhibition % of two 10-compound mixtures (stronger effect = higher value) is 11.4%.
Take `CCc1cc(Br)ccc1NC(=O)C1CCCO1` (centres undefined): the mean inhibition % of two 10-compound mixtures (stronger effect = higher value) is 4.52%.
Next, `Cc1ccc2c(c1)NCC(C(=O)NC1CCC(C)CC1)O2` (centres undefined): -7.38%.
For the molecule `C#CC(C)(C)NC(=O)CSc1nc2c(c(=O)n(C)c(=O)n2C)n1CCCC`, the mean inhibition % of two 10-compound mixtures (stronger effect = higher value) is 1.95%.
`CCCC(=O)Nc1ccc(C(=O)NCCCn2ccnc2)cc1`: the mean inhibition % of two 10-compound mixtures (stronger effect = higher value) is 14.7%.
As for `COc1nc(OC)nc(N(C)CCO)n1`, the mean inhibition % of two 10-compound mixtures (stronger effect = higher value) was -12.5%.
Under `COc1c(Br)cc2c(C)c(C(=O)N3CCOCC3)oc2c1Br` stands 2.58%.
On to `O=C(NCc1ccco1)c1sc2cccc(F)c2c1Cl`, for which the mean inhibition % of two 10-compound mixtures (stronger effect = higher value) is 3.97%.
As for `Cc1ccc(S(=O)(=O)NCC(=O)OCC(=O)N2CCc3ccccc32)cc1`, the mean inhibition % of two 10-compound mixtures (stronger effect = higher value) is 5.33%.
As to `COc1ccccc1NC1=NC2(CCCC2)N=C(N)N1`, the mean inhibition % of two 10-compound mixtures (stronger effect = higher value) is -18.3%.
Next, `CCCCn1c(SCC(=O)NCC2CCCO2)nc2ccc(N3CCOCC3)cc2c1=O` (centres undefined): -11%; `Cc1nc(Nc2ccc3c(c2)OCCO3)c2nnn(Cc3ccccc3Cl)c2n1`: -7.66%.
Consider `CCOC(=O)COc1ccc(Cl)cc1C1NC(=O)NC(C)=C1C(C)=O` (centres undefined), for which the mean inhibition % of two 10-compound mixtures (stronger effect = higher value) is -13%.
With `Cc1ccc(S(=O)(=O)n2nc(OC(=O)C(C)(C)C)cc2N)cc1`, the mean inhibition % of two 10-compound mixtures (stronger effect = higher value) is -80.6%.
On to `O=C(COc1ccc(F)cc1)N(CC1=CCS(=O)(=O)C1)c1ccccc1`, for which the mean inhibition % of two 10-compound mixtures (stronger effect = higher value) is 4.83%.
As for `O=C(CS(=O)(=O)c1cn(Cc2cccc(F)c2)c2ccccc12)N1CCCCC1`, the mean inhibition % of two 10-compound mixtures (stronger effect = higher value) was -0.735%.
Take `COCCNC(=O)C(c1ccc(C)o1)N(Cc1ccccc1)C(=O)Cn1nnc2ccccc21` (centres undefined): the mean inhibition % of two 10-compound mixtures (stronger effect = higher value) was -0.43%.
Regarding `CCCc1cc(=O)n2[nH]c(SCc3ccccc3)nc2n1`, the mean inhibition % of two 10-compound mixtures (stronger effect = higher value) was -2.75%.
